Here are results for 63 compounds from PubChem BioAssay AID1851 (National Center for Advancing Translational Sciences (NCATS), 2009).

Hit rate of the full screen: of about 16,000 compounds, about 4,000 (25%) were called active. About 26% were inconclusive and are not listed. Not all results are given here. Values without a mark were called inactive. The call rests on the fitted dose curve; in most records, active means well fitted curve in the direction sought with a large enough effect; inconclusive means small, poorly fitted or top-dose-only effect, or effect the other way; inactive means no such curve, though single readings can be large or run the other way.
On the % scale 0 is the no-effect control and ±100 the full control effect.

The assay deals with Cytochrome P450 2C9 (Homo sapiens) (UniProt P11712). The experiment in a line: Cytochrome panel assay with activity outcomes. As to conditions: recombinant CYP, pro-luciferin dealkylation, luminescence, p450-cyp2c9; series mostly up to 57.1 µM; activity, negative = inhibition: at the top concentration.
Sequence of Cytochrome P450 2C9 (Homo sapiens) (P11712 whole entry, looked up): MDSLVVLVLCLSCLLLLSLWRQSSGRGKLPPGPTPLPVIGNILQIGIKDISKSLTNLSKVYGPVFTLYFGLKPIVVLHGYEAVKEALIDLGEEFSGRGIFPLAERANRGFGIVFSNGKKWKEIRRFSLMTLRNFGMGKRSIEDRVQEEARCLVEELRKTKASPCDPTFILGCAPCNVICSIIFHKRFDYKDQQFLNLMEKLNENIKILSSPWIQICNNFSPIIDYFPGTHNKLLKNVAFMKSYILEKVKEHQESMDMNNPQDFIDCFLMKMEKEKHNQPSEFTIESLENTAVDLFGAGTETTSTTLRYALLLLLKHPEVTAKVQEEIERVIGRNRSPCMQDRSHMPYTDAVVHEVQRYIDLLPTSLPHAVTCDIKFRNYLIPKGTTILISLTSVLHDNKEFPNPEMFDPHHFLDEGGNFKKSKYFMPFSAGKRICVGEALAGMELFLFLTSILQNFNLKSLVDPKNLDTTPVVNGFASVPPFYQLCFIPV
`N#Cc1cccc(-c2cc(NCc3cccnc3)ncn2)c1`: the activity, negative = inhibition was -26.2% [at 2.29 µM].
For the compound `CC(C)CN1CCCC2(CCN(C(=O)c3csnn3)CC2)C1`, the “activity, negative = inhibition” value is -12.6%.
On to `CCCn1nc2cc(C(=O)NCc3ccccc3OC)ccc2c1OCC`, for which the “activity, negative = inhibition” value is -4.13%.
`CCOC(=O)c1cccc(C(=O)OCC)n1`: the “activity, negative = inhibition” value was -2.66%.
Take `CN(C)c1ccc(C(c2ccc(N(C)C)cc2)c2ccc([N+](=O)[O-])cc2)cc1`: the activity, negative = inhibition was -7.57% [at 11.4 µM].
Turning to `O=C(C1CCCN(S(=O)(=O)c2cccc3nsnc23)C1)N1CC=C(c2ccccc2)CC1` (stereo not drawn), the concentration at half-maximal activity (AC50) is 1.41 µM (active).
Turning to `CC12CC(NC(=O)N1c1cccc(C(=O)NCc3ccccc3)c1)c1ccccc1O2` (stereo not drawn), the half-maximal activity concentration (AC50) (usually the concentration giving half of the maximal activity seen) was 3.98 µM (active).
For the compound `Cc1cc(=O)oc(C)c1C(=O)NCc1ccccc1`, the “activity, negative = inhibition” value is -11.3%.
The same measure, in the same setting: the result for `COc1cc(C(=O)Nc2nc3ccc4nc(C)sc4c3s2)cc(OC)c1OC` reads -37.3%.
Turning to `CCCOc1ccccc1C1CC(=O)NC(C)=C1C(=O)OCC(C)C` (stereo not drawn), the AC50 is 1.12 µM (active).
Regarding `CN(Cc1ccco1)c1ncncc1-c1ccccc1C(F)(F)F`, the activity, negative = inhibition is -7.74% [at 2.29 µM].
As to `CO[C@@H]1COC(=O)CC=C[C@@H](C)[C@@H]2C=C[C@@H](O)[C@@H](COC(=O)C/C=C\[C@H]1C)O2`, the “activity, negative = inhibition” value is -2.62% [at 11.4 µM].
As to `Cc1ccc(NC2c3ncccc3C(=O)N2Cc2ccc(F)cc2)cc1` (stereo not drawn), the concentration at half-maximal activity (AC50) was 15.8 µM (active).
In the case of `O=C(NC(NCc1ccccc1)C(Cl)(Cl)Cl)c1cccnc1` (stereo not drawn), the AC50 was 14.1 µM (active).
With `CCCCCCCCCCCC1=C(O)C(=O)C=C(O)C1=O`, the “activity, negative = inhibition” value is 1.23%.
Same read-out and setting: the result for `COc1ccccc1CNc1ccnc(-c2ccc(N(C)C)cc2)n1` reads -19.9% [at 2.29 µM]; that for `Cc1ccc(-n2[nH]c(C)c(C=Nc3ccc4[nH]c(=O)[nH]c4c3)c2=O)cc1C`, -17.8%.
For `Cc1ccc(CC(=O)N2CCN(c3cccc(C(F)(F)F)c3)CC2)cc1`, the half-maximal activity concentration (AC50) is 14.1 µM (active).
The same measure, in the same setting: next, `c1ccc(-c2nc(-c3cccs3)[nH]c2-c2ccccc2)cc1`: 6.31 µM (active); `COc1ccc(C(=O)c2ccc(OC)c(OC)c2)cc1OC`: 11.2 µM (active).
Consider `S=C(S)O[C@@H]1C[C@@H]2C[C@H]1[C@@H]1CCC[C@H]21`, for which the half-maximal activity concentration (AC50) was 3.98 µM (active).
On to `O=CN[C@@H](Cc1cnc[nH]1)C(=O)O`, for which the activity, negative = inhibition was -3.85% [at 11.4 µM].
Regarding `Cc1nc2cnc(N3CCN(C)CC3)nc2n(-c2ccccc2)c1=O`, the “activity, negative = inhibition” value is 23.4%.
Take `O=C(c1cc(-c2ccncc2)nc2ccccc12)N1CCN(c2ccc(N3CCOCC3)nn2)CC1`: the AC50 is 1.26 µM (active).
Turning to `CCN1CCc2c(sc(NC(=S)NC(=O)c3ccccc3)c2C#N)C1`, the “activity, negative = inhibition” value is -29.2%.
The same measure, in the same setting: the result for `COC(=O)Nc1nc2ccc(SC(C)C)cc2[nH]1` reads -5.69% [at 25.6 µM].
`Cc1[nH]nc(N2CCCCCC2)c1[N+](=O)[O-]`: the AC50 is 17.8 µM (active).
With `CC(C)c1cccc2cc3c(nc12)-c1cccc(=O)n1C3`, the “activity, negative = inhibition” value is -23.4%.
The same measure, in the same setting: next, `CC(C)(CC(=O)Nc1ccccc1)C(=O)O`: 4.33% [at 11.4 µM].
Regarding `FC(F)(F)c1cc(CN2CCCC3(CCNCC3)C2)cc(C(F)(F)F)c1`, the “activity, negative = inhibition” value is 18.9%.
On to `C[C@@H](C(=O)NCCc1c[nH]c2ccccc12)[C@@H]1C[C@@]1(C)[C@@H](NC(=O)OCc1ccccc1)c1ccccc1`, for which the half-maximal activity concentration (AC50) was 2.51 µM (active).
With `CC(Sc1nc(-c2ccccc2)cc(C(F)(F)F)n1)C(=O)N1CCCCC1` (stereo not drawn), the AC50 is 8.91 µM (active).
Regarding `CN(C)c1ccc(-c2cncnc2NCc2cccs2)cc1`, the “activity, negative = inhibition” value is -23.6% [at 2.29 µM].
In the case of `COCCn1c(=O)c(-c2cn(C)c3ccccc23)nc2cnc(OCc3ccccc3)nc21`, the “activity, negative = inhibition” value is 23.6%.
Take `O=C(O)CCCCCCCC(=O)O`: the “activity, negative = inhibition” value is 4.79%.
On to `CC(C)=NOCc1ccc(-c2cc(-c3ccccc3)no2)cc1`, for which the activity, negative = inhibition was 12% [at 11.4 µM].
For the compound `O=C(c1cccc(F)c1)N1CCC2(CCCN(C(c3ccccc3)c3ccccc3)C2)CC1`, the half-maximal activity concentration (AC50) is 3.16 µM (active).
`CS(=O)(=O)N1CCC[C@@]2(CCN(c3ccncc3)C2)C1`: the “activity, negative = inhibition” value was 6.86%.
As for `O=C(O)c1cc2c(cc1S(=O)(=O)O)[C@H]1[C@@H]([C@H]3[C@H]2[C@@]2(Cl)C(Cl)=C(Cl)[C@]3(Cl)C2(Cl)Cl)[C@]2(Cl)C(Cl)=C(Cl)[C@@]1(Cl)C2(Cl)Cl`, the activity, negative = inhibition was -16.9% [at 11.4 µM].
For `C=C[C@@]1(C)CC(=O)[C@@]2(O)[C@@]3(C)[C@@H](O)CCC(C)(C)[C@@H]3[C@H](OC(=O)CCN(C)C)[C@H](OC(C)=O)[C@@]2(C)O1`, the AC50 was 0.126 µM (active).
For the compound `COc1ccc(Nc2ncnc3sc(-c4ccccc4)cc23)cc1`, the AC50 is 3.98 µM (active).
`Cc1nc2ccccc2n1CC(=O)N/N=C\c1ccccn1`: the “activity, negative = inhibition” value was -16%.
For `CC(C)[C@H](NC(=O)OC(C)(C)C)[C@@H](O)CC(=O)C(C)(C)C`, the “activity, negative = inhibition” value was 9.81% [at 11.4 µM].
Take `CC(C)NC1(C(N)=O)CCN(Cc2ccccc2)CC1`: the activity, negative = inhibition is -5.53% [at 11.4 µM].
On to `COc1ccccc1CNC(=O)C/C(C)=N/NC(=O)Cc1ccccc1`, for which the “activity, negative = inhibition” value is 13.2%.
As for `CCCCN(CC)S(=O)(=O)c1ccc(C(=O)Nc2nnc(CSC)o2)cc1`, the AC50 was 0.891 µM (active).
In the case of `CC(=O)Nc1ccc(-c2cc(-c3ccc(NC(C)=O)cc3)nc(-c3ccccc3)n2)cc1`, the “activity, negative = inhibition” value is -11%.
Take `CCN1CCN(CC(=O)N2c3ccccc3CC2C)CC1` (stereo not drawn): the “activity, negative = inhibition” value is -5.36%.
Turning to `Cc1ccccc1OCCCn1c(=O)sc2ccccc21`, the half-maximal activity concentration (AC50) is 5.01 µM (active).
`CCOCc1cnc(C)nc1NCC(=O)c1c(C)[nH]c2ccccc12`: the “activity, negative = inhibition” value is 2.81%.
Take `COc1ccc(C(=O)N/N=C(\C)Cn2nc([N+](=O)[O-])cc2C)cc1`: the “activity, negative = inhibition” value was -17.7%.
In the case of `COc1cccc(Cn2c(=O)c(-c3cc(F)cc(F)c3)nc3cnc(N4CCNCC4)nc32)c1`, the AC50 is 7.94 µM (active).
Consider `CCSc1nnc(NC(=O)Cc2ccccc2OC)s1`, for which the “activity, negative = inhibition” value was -20.3%.
With `O=c1cc(CO)oc(CN2CCCC2)c1O`, the “activity, negative = inhibition” value was -17%.
With `Cn1c2c(c(=O)n(C)c1=O)CN(CCN1CCNCC1)CN2`, the “activity, negative = inhibition” value was -8.52%.
Consider `O=C(c1cnccn1)N1CCC2(CC1)CN(c1ccccc1)C2`, for which the “activity, negative = inhibition” value was -1.1%.
Turning to `Clc1ccccc1OCCCCN1CCCC1`, the “activity, negative = inhibition” value was -9.04%.
Consider `CC(=O)Nc1sc2c(c1CN1CCN(C)CC1)CCCC2`, for which the “activity, negative = inhibition” value was -27.7%.
Turning to `Cc1ccc(Sc2nc(-c3ccccc3)ccc2C#N)cc1`, the AC50 is 7.94 µM (active).
`CCOc1ccc2nc(C)cc(Nc3ccc4c(c3)OCCO4)c2c1`: the “activity, negative = inhibition” value is 13.7%.
The same measure, in the same setting: next, `COC(=O)c1ccc(Oc2coc3cc(OCc4cnn(-c5ccccc5)c4)ccc3c2=O)cc1`: 28.5%; `CC(=O)c1ccc(S(=O)(=O)NC(=O)NC2CCCCC2)cc1`: -9.98% [at 25.6 µM].
Consider `O=C(c1cc(C(F)(F)F)cc(C(F)(F)F)c1)N1CCC[C@@]2(CCN(c3ccccn3)C2)C1`, for which the “activity, negative = inhibition” value was -4.83%.
